Screening data (PubChem)
NTMT1 inh = Primary qHTS for Inhibitors of N-terminal methyltransferase 1 (NTMT1): MTaseGlo Assay; N-terminal Xaa-Pro-Lys N-methyltransferase 1 (Homo sapiens), Q9BV86; Potency, µM (top dose mostly 114 µM), without a hit: at the highest dose activity change, negative = inhibition, most hits filed as inhibitors; actives 2.5% (n = 59,000); NTMT1 MTase-Glo SAH luminescence, purified enzyme;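 note: potency is the fitted concentration of half-maximal effect; plate controls were DMSO vehicle for no effect and no enzyme for full effect; nearly all actives have a fitted effect of over 65% in size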
DRV1 agonist = qHTS for Agonists of Human Resolvin D1 Receptor DRV1; activation, % at 76.9 µM; CHO-K1 GPR32 beta-arrestin PathHunter luminescence, 90 min; zero percent set by DMSO-only wells; Probable G-protein coupled receptor 32 (Homo sapiens), O75388; actives 2.5% (n = 48,000); AID 1346428, 2018;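 active = activation of at least 60% and not above a set upper limit, about 1 call in 100 departs from these limits; inconclusive = activation of 40% to 60%, or above that upper limit; inactive = activation under 40%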; note: 0% is about no effect
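Readings come from a cell-based beta-arrestin complementation format: CHO-K1 GPR32 stable cells (2,500/well) treated 90 min with compounds, then beta-Gal substrate added for 1 h before chemiluminescence imaging.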
OvCa metastasis = Primary qHTS assay for Inhibitors of ovarian cancer metastasis using an organotypic tumor microenvironment (TME) model | SKOV3ip1-GFP adhesion/invasion on 3D omental model, fluorescence | Potency, µM (titrated, usually from 45.8 µM), for inactives: at the highest dose activity change, negative = inhibition, most hits filed as inhibitors | actives 0.1% (n = 46,000);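 note: potency is the fitted concentration of half-maximal effect; plate controls were DMSO wells for no effect and tomatine positive control wells for full effect; nearly all actives have a fitted effect of over 65% in size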
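Adhesion/invasion was scored as fixed GFP-labeled SKOV3ip1 cell counts (488/509 nm), normalized to DMSO and tomatine controls. Cancer cells in serum-free medium, with four compound doses (0.36-46 umol/L), sat 2 hr at RT then 16 hr at 37 C on a 48 hr fibroblast/mesothelial/ECM culture.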
FH mod = Identification of activators of human fumarate hydratase by quantitative high-throughput screening. AID 1347055, 2019. Potency, µM (doses to about 79.9 µM), for inactives: top-dose activity change, negative = inhibition, hits mostly inhibitors. FH coupled MDH/diaphorase resazurin fluorescence, 15 min. Fumarate hydratase, mitochondrial (Homo sapiens), P07954. actives 0.22% (n = 54,000); note: potency is the fitted concentration of half-maximal effect; % is set by controls: 0 for no effect and ±100 for the full control effect; the screen sought activators but most active calls are inhibition curves; nearly all actives have a fitted effect of over 45% in size
Target sequence (P07954 whole entry, looked up): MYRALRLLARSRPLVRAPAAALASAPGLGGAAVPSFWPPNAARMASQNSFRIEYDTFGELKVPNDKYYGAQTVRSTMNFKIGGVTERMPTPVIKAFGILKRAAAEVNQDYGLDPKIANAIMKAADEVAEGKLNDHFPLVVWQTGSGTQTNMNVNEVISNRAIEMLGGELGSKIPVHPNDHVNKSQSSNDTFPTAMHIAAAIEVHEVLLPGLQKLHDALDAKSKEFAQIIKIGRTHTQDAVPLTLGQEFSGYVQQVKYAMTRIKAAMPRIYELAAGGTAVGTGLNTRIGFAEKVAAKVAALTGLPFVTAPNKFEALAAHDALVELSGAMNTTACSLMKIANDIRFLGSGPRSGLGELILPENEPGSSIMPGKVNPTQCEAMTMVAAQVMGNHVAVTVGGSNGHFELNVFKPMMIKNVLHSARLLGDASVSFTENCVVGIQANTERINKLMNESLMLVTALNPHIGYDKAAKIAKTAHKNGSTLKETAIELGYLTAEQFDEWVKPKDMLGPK
The depositor's hits bear a star; i = inactive; u = inconclusive; x = no result shown; ! = not confirmed by another sample; [ ] = dose if it differs, or a comment. A selection: hits, their analogues and other compounds. The true share with any hit is near 3.9%. Unless noted, calls come from the whole dose curve; as a rule, active = well fitted curve in the direction sought with a large enough effect; inconclusive = small, poorly fitted or top-dose-only effect, or another doubt; inactive = no such curve, though single readings can be large; an effect the other way counts as inactive or inconclusive.

SMILES	NTMT1 inh	DRV1 agonist	OvCa metastasis	FH mod
Cc1c(C(=O)OC2CCCCCC2)[nH]c2c1C(=O)CC(c1ccccc1)C2 (configuration not stated)	4%	79*	-1%	1%
CCOc1ccc(CCNC(=O)CN2CCN(Cc3ccc(F)cc3Cl)C2=O)cc1OCC	u	75*	6%	-6%
CCN(CC)CCOCCOC(=O)C1(c2ccccc2)CCCC1	10µM*	6	x	-2%[53.3 µM]
COc1cc(S(C)(=O)=O)ccc1Nc1nc2ccc(-c3ccc(NC(=O)[C@H](C)c4ccc(F)cc4)cc3)cn2n1	44%[57.5 µM]	x	x	x
CCCOC(=O)c1cccc(Nc2nc(CCC)cc(=O)[nH]2)c1	x	87*	i	x
COc1cc(CNCCSc2nnnn2C)cc(Cl)c1OCc1ccccc1	-4%	89*	i	-5%
CCOc1ccc(CCNC(=O)C2COc3ccccc3O2)cc1OCC (configuration not stated)	-6%	x	x	x
COc1ccc(C(=O)N(Cc2ccccc2)Cc2cccs2)c(O)c1	14%	x	x	x
CCOc1ccccc1NC(=O)N1CCN(C)c2ncccc21	89µM*	5	5%	-21%
Cc1c(C(=O)N2CCOc3ccc(-c4ccc(N)nc4)cc3C2)ccc(S(C)(=O)=O)c1F	50µM*!	x	x	5%
C[C@H]1CC[C@@]2(OC1)O[C@H]1CC3[C@@H]4CC[C@@H]5C[C@@H](O[C@@H]6O[C@H](CO)[C@@H](O[C@@H]7O[C@H](CO[C@@H]8OC[C@@H](O)[C@H](O)[C@H]8O)[C@@H](O[C@@H]8O[C@H](CO)[C@H](O)[C@H](O)[C@H]8O)[C@H](O)[C@H]7O)[C@H](O)[C@H]6O)CC[C@]5(C)C4CC[C@]3(C)[C@H]1[C@@H]2C (some centres not stated)	-4%[12.6 µM]	x	x	-4%[20.6 µM]
CCc1c(-c2ccccc2C)nc2c(C#N)c[nH]n2c1=O	14%	x	x	x
CCCOc1ccc(/C=C/C(=O)Nc2sc3c(c2C(=O)OCC)CCC(C)C3)cc1OC (configuration not stated)	9%	1	-3%	-3%
CN[C@@H]1[C@@H](O)[C@@H](O[C@@H]2[C@@H](O)[C@H](O[C@H]3O[C@H](CN)[C@@H](O)[C@H](O)[C@@H]3O)[C@@H](N)C[C@@H]2NC(=O)[C@@H](O)CN)OC[C@]1(C)O	-11%[57.5 µM]	x	1%	6%[53.3 µM]
COc1cc(C(=O)O)ccc1NC(=O)C1NC(CC(C)(C)C)C(C#N)(c2ccc(Cl)cc2F)C1c1cccc(Cl)c1F (configuration not stated)	u	x	x	32µM*
Cc1cc(N2CCN(c3cccc(C)c3C)CC2)n2cnnc2n1	89µM*	6	i	-12%
CCc1nn2c(=O)cc(N3C(C)CNCC3C)nc2s1 (configuration not stated)	-5%	x	x	x
COC(=O)c1sc2c(c1-c1nc3ccccc3s1)CCNC2	4%[57.5 µM]	x	x	x
CCOc1ccc(OCc2ccc(C(=O)Nc3cc(OC)c(OC)c(OC)c3)o2)cc1	-2%	9	-2%	5%
Cc1c(P(=S)(c2ccccc2)c2ccccc2)c2ccccc2n1CCCc1ccccc1	-7%	x	x	x
C=CC1(C)C=C2C(O)CC3C(C)(C(=O)O)CCCC3(C)C2CC1 (configuration not stated)	8%[29.8 µM]	x	x	-3%[53.3 µM]
O=S(=O)(Nc1ccc(-c2ccccc2)cc1)c1ccc(NCc2ccc(Br)cc2O)cc1	2%	x	x	x
O=C(Nc1nonc1-c1ccc(Br)cc1)c1ccco1	5%	71*	-1%	8%
CCOc1ccc(/C=C2\SC(=O)N(CCN)C2=O)cc1	-12%	x	x	9%
COc1ccccc1OCCSc1nc(-c2ccc(C(C)(C)C)cc2)nc2cc(=O)[nH]n12	x	65*	-7%	x
SMILES	NTMT1 inh	DRV1 agonist	OvCa metastasis	FH mod
CCCC1CCN(C(=O)COC(=O)c2ccc(S(C)(=O)=O)c([N+](=O)[O-])c2)CC1	-4%[57.5 µM]	x	x	x
Cc1ccc(C(=O)Nc2ccccc2C(=O)Nc2nc(-c3ccccc3)cs2)cc1	3%[57.5 µM]	x	x	x
COc1cc(-c2noc(C3CC(=O)N(c4cc(C)ccc4C)C3)n2)cc(OC)c1OC (configuration not stated)	-14%	76*	0%	u
CC(C)c1cc(-c2n[nH]c(=O)n2-c2ccc3c(ccn3C)c2)c(O)cc1O	28µM*!	x	6%	1%
COc1cc(N)c(Cl)cc1C(=O)OCCN1CCCCC1	x	-4	x	1%[53.3 µM]
C[C@@H]1O[C@@H](O[C@H]2[C@H](O[C@H]3CO[C@@H](O[C@H]4CC[C@@]5(C)C(CC[C@]6(C)C5CC[C@]57OC[C@@]8(CC[C@](C)(CO)CC85)[C@H](O)C[C@]76C)C4(C)C)[C@H](O[C@@H]4O[C@H](CO)[C@@H](O)[C@H](O)[C@H]4O)[C@H]3O)O[C@H](CO)[C@@H](O)[C@@H]2O)[C@H](O)[C@H](O)[C@H]1O (some centres not stated)	u	x	x	7%[20.6 µM]
CCN(c1ccccc1)S(=O)(=O)c1ccc2[nH]cc(C(=O)NCc3ccc(C)cc3)c(=O)c2c1	5%	63*	-7%	-1%
CCCCCCCCCCCCCC[N+](C)(C)Cc1ccccc1	50µM*	-2	x	-11%[53.3 µM]
CC1=C(C(=O)Nc2nc3ccccc3s2)C(c2nn(C)cc2Cl)N=C(Nc2nc3ccccc3o2)N1 (configuration not stated)	3%[57.5 µM]	x	x	x
Cc1ccc(S(=O)(=O)c2cnc(SCC(=O)Nc3ccccc3C(F)(F)F)[nH]c2=O)cc1C	89µM*	-2	i	-21%
CCc1ccc(NC(=O)C2CCN(c3ccc(Sc4ccc(C)cc4)nn3)CC2)cc1	-7%	19	-2%	-3%
Cc1cccc(NC(=O)Cn2c(=O)oc3cc(S(=O)(=O)NC4CCCC4)ccc32)c1	8%	16	-3%	-1%
CC(=O)N1c2ccc(S(=O)(=O)NCC3CCC(C(=O)Nc4ccc(F)cc4)CC3)cc2CC1C (configuration not stated)	16%	68*	-3%	6%
N#Cc1c(-n2ncnc2-c2cccc(Br)c2)sc2c1CCCCC2	u	13	i	-10%
COc1ccc(-n2c(SCC#N)nc3sc4c(c3c2=O)CCCC4)cc1	8%[57.5 µM]	x	x	3%
Cc1ccc(S(=O)(=O)Nc2cccc(C(=O)Nc3nc(-c4ccccc4)cs3)c2)cc1	16%	x	x	x
O=C(Cn1nc(N2CCN(c3ccccc3)CC2)ccc1=O)NCc1cccc(Cl)c1	-13%	121*	-2%	-1%
COc1cc2nc(Nc3ccc(C)c(C)c3)nc(N)c2cc1OC	u	83*	u	-15%
COc1ccc(Cl)cc1NC(=O)Cn1nnc(C(=O)NCc2ccc3c(c2)OCO3)c1N	-2%	112*	-4%	0%
CC/C=C(\C(=O)N[C@@H]1C(=O)N2C(C(=O)OCOC(=O)C(C)(C)C)=C(COC(N)=O)CS[C@H]12)c1csc(N)n1	u	-24	x	0%[53.3 µM]
CC(C)(C(=O)NCC(F)(F)C(F)(F)F)C(=O)N[C@@H]1C(=O)Nc2ccccc2-c2ccccc21	u	x	-26%	-7%[53.3 µM]
COc1ccc(C2Nc3ccccc3C(=O)N2CC(C)(C)C)cc1COc1ccc(NC(C)=O)cc1 (configuration not stated)	37%	x	x	x
CCOCCn1ccc2c(OCC(=O)Nc3cccc(F)c3)cccc2c1=O	13%	77*	5%	-7%
CCn1nnc2c(N3CCOCC3)nc(-c3ccc(NC(=O)Nc4ccc(C(=O)N5CCN(C)CC5)cc4)cc3)nc21	-18%	x	-16%	u
CC(C)CCOc1ccc(C2N=C(N)Nc3nc4ccccc4n32)cc1 (configuration not stated)	-5%	u	13µM*	-2%
